# Screening results deposited in PubChem by National Center for Advancing Translational Sciences (NCATS).
# AmpC no deterg: blocks E. coli AmpC beta-lactamase in detergent-free assay; P00811; AmpC nitrocefin hydrolysis, absorbance 480 nm, 0.0001% Triton; Potency, µM (series often up to 57.1 µM), inactives show top-dose activity change, negative = inhibition, hits mostly inhibitors; 0.52% of 330,000 active;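 also: plate controls were no compound for no effect and no enzyme for full effect; nearly all actives have a fitted effect of over 20% in size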
# Target sequence (P00811 whole entry, looked up): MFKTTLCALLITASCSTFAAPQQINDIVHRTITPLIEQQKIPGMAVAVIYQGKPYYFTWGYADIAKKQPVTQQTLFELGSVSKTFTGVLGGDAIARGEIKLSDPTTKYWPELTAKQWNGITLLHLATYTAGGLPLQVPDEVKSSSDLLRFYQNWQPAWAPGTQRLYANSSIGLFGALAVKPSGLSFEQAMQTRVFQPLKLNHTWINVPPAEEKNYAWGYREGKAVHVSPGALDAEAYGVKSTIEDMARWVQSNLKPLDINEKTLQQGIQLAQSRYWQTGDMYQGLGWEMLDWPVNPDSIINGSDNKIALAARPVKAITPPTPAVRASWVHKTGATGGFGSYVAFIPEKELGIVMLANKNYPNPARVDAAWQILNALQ
#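 AmpC (5.3 nM in the dispensed reagent) in 20 mM phosphate pH 7.0 with 0.01% (detergent screen) or 0.0001% Triton X-100 was preincubated with compounds for 15 min at room temperature. Nitrocefin was then added from an 800 uM solution, and hydrolysis was followed at 480 nm.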
# RE007 growth inh: less growth of the S. pombe RE007 Vpr strain; AID 651644; Potency, µM (doses to about 92.2 µM), inactives show at the highest dose activity change, negative = less growth, actives largely listed as inhibitors; S. pombe RE007 Vpr strain, BacTiter-Glo ATP luminescence, 24 h; 0.21% of 360,000 active; active = well fitted falling curve with a large enough effect; inconclusive = small, poorly fitted or top-dose-only effect; inactive = no such curve, though single readings can be large or run the other way; also: nearly all actives have a fitted effect of over 50% in size
#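 Fission yeast strain RE007, carrying one chromosomally integrated HIV-1 vpr copy, was seeded at OD 0.01 in PMG+AL medium with 23 nL pinned compound. After 24 h at 30 °C and 99% humidity, viability was read by BacTiter-Glo luminescence.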
# AmpC inh detg: inhibitors of E. coli AmpC beta-lactamase with detergent; P00811; AmpC hydrolysis of nitrocefin, absorbance 480 nm, 0.01% Triton; Potency, µM (highest dose often 114 µM), without a hit: at the highest dose activity change, negative = inhibition, most hits filed as inhibitors; 0.041% of 370,000 active; AID 485294;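 also: 0% = no-compound wells and -100% = no-enzyme wells; nearly all actives have a fitted effect of over 25% in size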
#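 20 mM phosphate pH 7.0 + 0.01% (detergent screen) or 0.0001% Triton X-100; 5.3 nM AmpC reagent; cpd preinc 15 min RT; nitrocefin (800 uM stock) to start; A480 q20 s × 4 min; Activity was normalised to no-enzyme and no-compound control wells.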
# AMA1 RON2 block: disrupts binding of P. falciparum AMA1 to RON2 | AlphaScreen AMA1-biotinylated RON2 peptide binding | Potency, µM (titrated, usually from 58.2 µM), inactives show at the top dose activity change, negative = inhibition, most hits filed as inhibitors | 0.2% of 360,000 active | AID 720542;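 also: 0% = vehicle wells and -100% = peptide control; nearly all actives have a fitted effect of over 45% in size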
#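 AMA1 (3D7) with his tag at 25 nM final met compounds first, then biotinylated RON2 peptide at 25 nM; detection used donor plus acceptor beads, 10 µg/mL apiece, read by AlphaScreen after 30 min at room temperature.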
# Numbers without * were called inactive; ? = inconclusive; · = no result shown; ! = a repeat was not active; [ ] = another dose, or the depositor's remark. Hits are enriched below; roughly 0.79% of the tested compounds scored in any of these assays. Unless noted, calls follow the shape of the dose curve; as a rule, active = well fitted curve in the direction sought with a large enough effect; inconclusive = small, poorly fitted or top-dose-only effect, or another doubt; inactive = no such curve, though single readings can be large; an effect the other way counts as inactive or inconclusive. Unless noted, % is scaled to controls: 0 for no effect and ±100 for the full control effect; potency is read from the fitted curve at half-maximal effect.
SMILES,AmpC no deterg,RE007 growth inh,AmpC inh detg,AMA1 RON2 block
NNC(=O)c1[nH]c2ccccc2c1-c1ccccc1,6.3µM*,·,-10%,77%
CC(=O)c1c(C)oc2c1C(=O)c1ccccc1C2=O,-9%,?,-8%,-5%
Cc1nc(-c2ccc(NC(=O)c3ccccc3)cc2)cs1,23%,45µM*,0%,0%
Cn1ccc2c(N(Cc3ccccc3)Cc3ccccc3)cc3c(c21)C1CCC3O1 (configuration not stated),·,-7%,·,?
CC(=O)c1cccc(NC2c3ccccc3C(=O)N2Cc2ccco2)c1 (configuration not stated),-5%,3%,0%,-4%
COc1cc(/C=N\NC(=O)CNC(=O)C(c2ccccc2)c2ccccc2)ccc1O,-42%,-19%,-1%,-17%
CCCCOc1ccc(-c2cc(C(=O)NNC(=S)NCC)c3ccccc3n2)cc1,-41%,63µM*,-2%,18%
CCOc1ccc(NC(=S)N(CCc2c(C)[nH]c3ccc(C)cc23)Cc2ccco2)cc1,?,-13%,?,22%
CN(CC(=O)NCCC1=CCCCC1)S(=O)(=O)c1ccc2c(c1)CCC(=O)N2,3.2µM*,-3%,?,7%
CCc1ccc(Nc2nc3ccccc3c3nnc(C)n23)cc1,·,·,11%,·
CCOC(=O)c1cccc(NC2c3ccccc3C(=O)N2Cc2ccco2)c1 (configuration not stated),0.89µM*,18%,?,-10%
CCC(Sc1nnc2c(n1)[nH]c1ccccc12)C(=O)Nc1ccccc1OC (configuration not stated),·,·,1%,·
O=C(O)c1ccc2c(c1)C(=O)N(c1ccc(Cl)cn1)C2=O,0.63µM*,16%,?,-1%
CC(=O)N(Cc1ccc(F)cc1)C1=C(NCc2ccccc2)C(=O)c2ccccc2C1=O,49%,7.1µM*,-1%,?
O=C(NC1CCCCC1)c1cc2c(Cl)nc3ccccc3c2s1,·,·,14%,·
CCOC(=O)c1ccccc1NC(=O)CSc1cn(CC(=O)N2CCCCCC2)c2ccccc12,·,·,16%,·
CC(=O)c1ccc(NC(=O)c2cc(CC(C)C)on2)cc1,50µM*,-4%,?,16%
O=c1c2ccccc2sn1-c1ccccc1,-33%,8.9µM*,?,-7%
Cc1ccc(C)c(NC(=O)CSc2n[nH]c(-c3ccccn3)n2)c1,-25%,2%,-9%,-38%
Cc1csc2ncc(C(=O)Nc3cccc(C(F)(F)F)c3)c(=O)n12,-14%,-24%,-7%,9%
Cc1cc(C)c(Cn2c(=O)n(CCC(=O)NCCc3ccccc3)c(=O)c3ccccc32)c(C)c1,·,·,8%,·
Cc1snc(SCc2ccc(F)cc2)c1C#N,-24%,0%,-6%,0%
CCCn1cnc2c(N)c(C)c(C)cc21,0.32µM*,7%,6%,-7%
O=C(NCCc1ccccc1)C(=O)NCC(c1cccnc1)N1CCN(c2ccccc2)CC1 (configuration not stated),·,·,2%,·
O=C(NC1CCCCCC1)c1ccc(CS(=O)c2cccc(Cl)c2)o1 (configuration not stated),·,·,3%,·
SMILES,AmpC no deterg,RE007 growth inh,AmpC inh detg,AMA1 RON2 block
COc1c(Cl)cc(Cl)cc1C(=O)Nc1cccc(-c2nc3ccccc3o2)c1C,·,·,1%,·
CCSc1nc2sc3c(c2c(=O)[nH]1)CCCC3,-20%,14%,?,-16%
COc1ccc(/C=N\NC(=O)CNC(=O)C(c2ccccc2)c2ccccc2)cc1[N+](=O)[O-],4µM*,-5%,-4%,-2%
CC(=O)c1ccc(NC(=O)CC2Sc3ccccc3NC2=O)cc1 (configuration not stated),·,·,10%,·
COc1cc(C2c3sc(=O)[nH]c3SC3C(=O)N(c4ccc(Br)cc4)C(=O)C32)ccc1O (configuration not stated),10µM*,12%,1%,51%
CCCCCCCOC(=O)C1=C(C)Nc2ncnn2C1c1cccs1 (configuration not stated),-18%,-8%,-3%,-4%
Oc1c(Cl)cc(Cl)cc1C(C#Cc1ccccc1)N1CCOCC1 (configuration not stated),0.32µM*,-24%,1%,-4%
CCOc1cc(CNC(=O)c2ccc3c(c2)N(C)C(=O)C2CCCCN32)ccc1OC (configuration not stated),·,·,17%,·
COc1ccc(OC)c(/C=C/C(=O)N2C(=O)c3cccc(N)c3C2=O)c1,32µM*,-22%,-2%,3%
Cc1ccc(C(=O)Nc2ccc(C(=O)O)cc2)cc1S(=O)(=O)N1CCC(C)CC1,·,·,7%,·
CCOc1ccc(NC(=O)C(C)Sc2nnc(C)n2C)cc1 (configuration not stated),3.5µM*,6%,?,-1%
Cc1ccc(OC(C)C(=O)N2CCN(CCc3ccccn3)CC2)cc1C (configuration not stated),·,·,12%,·
CCNC(=S)NNC(=O)c1cc(-c2ccc(OC)cc2)nc2ccccc12,-36%,18µM*,?,89%
CC1=NN(c2nc3ccccc3[nH]2)C(=O)/C1=C/N(C)C,-11%,7.9µM*,-1%,42%
Cc1ccc(Cl)cc1NC(=O)Nc1cccs1,14µM*,-15%,0%,-1%
O=C(Nc1cc(-c2ccccc2)[nH]n1)c1ccc(Cl)cc1,7.1µM*!,-15%,0%,23%
COc1ccc(N(CC(=O)Nc2ccc3c(c2)OCCO3)S(=O)(=O)c2cccnc2)cc1,40µM*,-1%,3%,0%
CN1CCN(C2=C(NS(=O)(=O)c3ccccc3)C(=O)c3ccccc3C2=O)CC1,-24%,-8%,4%,-7%
CN(C)S(=O)(=O)c1cccc(-n2sc3ccccc3c2=O)c1,35µM*,-11%,-2%,8%
NS(=O)(=O)c1ccc(CCNC(=O)c2ccc3nc(Cc4ccccc4)oc3c2)cc1,·,·,0%,·
COc1ccc(C(=O)NCC23C=CC(O2)C2C(=O)N(Cc4ccccc4)C(=O)C23)cc1 (configuration not stated),17%,25µM*,?,8%
CCCCN1CC(c2nc3ccccc3n2CCCCOc2ccccc2C)CC1=O (configuration not stated),·,·,18%,·
COc1ccccc1-c1nn(CCC(=O)Nc2cccc(C(C)=O)c2)c2nc(C)cc(C)c12,·,·,14%,·
Cc1ccc(-n2c(Cl)c(Cl)nc(Cl)c2=O)cc1,-3%,10µM*,?,-2%
CC(=O)Nc1ccc(S(=O)(=O)Nc2nnc(C)s2)cc1,·,-7%,·,-11%
SMILES,AmpC no deterg,RE007 growth inh,AmpC inh detg,AMA1 RON2 block
CCOc1ccc(NC(=O)CN2CC(c3ccccc3)CC2=O)cc1 (configuration not stated),2.5µM*,3%,-15%,-1%
CC(C)c1ccccc1NC(=O)C(Cc1c[nH]c2ccccc12)NC(=O)OC(C)(C)C (configuration not stated),·,·,3%,·
Cc1cccc(C)c1NC(=O)CCSCCc1ccccn1,·,·,3%,·
COc1cc2c(CCNC(C)=O)c[nH]c2cc1O,·,-11%[18.4 µM],·,4.5µM*
CCOc1ccc2nc(/N=C/c3c(C)[nH]n(-c4ccccc4)c3=O)sc2c1,-24%,?,?,12%
Cc1ccc(OCCN2CCN(C)CC2)c([N+](=O)[O-])c1,-15%,4%,?,25µM*
